Screening results as filed in PubChem.
Shn3 inh set2 = reduction of Shn3 3'UTR firefly luciferase signal, primary screen, Schnurri-3 inhibitor project, cell-based, Clone20 osteoblasts, set 2 | Clone20 osteoblast Shn3 3'UTR firefly luciferase, 24 h | hit rate 0.52% among 360,000 | inhibition, % at 12.5 µM | AID 588674, 2011;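 active = mean inhibition of at least 75% with every replicate also reaching 75%; inconclusive = mean inhibition at least 75% but some replicate below; inactive = mean inhibition below 75%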;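 also: 0% = median of neutral control wells and 100% = pilot-screen positive control compound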
EWS-Fli block = EWS/Fli-driven NR0B1 reporter inhibitors, primary screen, A673 cells, NR0B1 luciferase, luminescence, MLPCN library; viability-normalised; inhibition, % at 12.6 µM; hit rate 0.67% among 350,000; AID 651661, 2012;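 active = mean inhibition of at least 50% after viability correction, with every replicate also passing that limit; inconclusive = mean reaches 50% but only one of two replicates passes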;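 also: firefly luciferase signal divided by Alamar Blue viability fluorescence both relative to DMSO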
ABHD5 PLIN5 PPI = ABHD5-PLIN5 interaction inhibitors, primary screen, cell lysate, split luciferase complementation, luminescence. AID 602281, 2012. Split G. princeps luciferase complementation, 4 h. Perilipin-5 (Homo sapiens) + 1-acylglycerol-3-phosphate O-acyltransferase ABHD5 (Homo …. hit rate 0.78% among 360,000. inhibition, % at 4 µM;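 active = inhibition above the mean inhibition across every tested compound plus 3 SD, cut at about 22% in these data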;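 also: 0% = DMSO only wells and the 100% control is not disclosed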
Target sequence (Q00G26 whole entry, looked up): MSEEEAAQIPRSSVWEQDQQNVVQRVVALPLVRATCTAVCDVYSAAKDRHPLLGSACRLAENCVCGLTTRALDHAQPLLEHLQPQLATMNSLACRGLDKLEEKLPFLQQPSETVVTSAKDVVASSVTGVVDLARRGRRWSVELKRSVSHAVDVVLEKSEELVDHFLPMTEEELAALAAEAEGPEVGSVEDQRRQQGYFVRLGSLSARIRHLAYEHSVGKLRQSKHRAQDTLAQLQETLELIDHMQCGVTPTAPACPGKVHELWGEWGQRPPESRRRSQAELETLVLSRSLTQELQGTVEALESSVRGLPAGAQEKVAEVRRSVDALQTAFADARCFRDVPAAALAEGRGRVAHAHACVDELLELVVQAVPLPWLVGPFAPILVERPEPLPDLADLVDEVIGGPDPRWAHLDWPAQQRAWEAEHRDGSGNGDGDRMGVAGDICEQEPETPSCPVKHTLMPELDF
Target sequence (Q8WTS1 whole entry, looked up): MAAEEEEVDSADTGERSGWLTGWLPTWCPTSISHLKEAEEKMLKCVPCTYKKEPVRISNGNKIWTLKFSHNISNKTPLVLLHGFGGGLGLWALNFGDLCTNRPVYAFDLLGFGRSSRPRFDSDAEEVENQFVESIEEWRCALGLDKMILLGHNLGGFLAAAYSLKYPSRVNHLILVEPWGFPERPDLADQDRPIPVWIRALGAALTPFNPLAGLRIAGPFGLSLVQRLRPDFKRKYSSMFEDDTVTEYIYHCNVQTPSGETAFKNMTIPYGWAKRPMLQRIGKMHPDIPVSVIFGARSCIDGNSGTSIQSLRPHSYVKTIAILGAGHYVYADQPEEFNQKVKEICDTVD
MITF TRPM1 inh = inhibitors of MITF-dependent TRPM1 promoter reporter, primary screen, cell-based, SK-MEL-5, single point, luciferase | SK-MEL-5 TRPM1 promoter luciferase, 24 h | inhibition, % at 12.5 µM | hit rate 0.83% among 330,000 | AID 488899, 2010;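 active = mean inhibition across replicates of 60% or more, whatever share of single replicates reaches that level; inconclusive = some that reach 60%, reason not given; inactive = mean inhibition across replicates below 60%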
PAX8 inh HTS = inhibitors of PAX8-driven TPO luciferase reporter, primary screen, RMG-I cells, single concentration; SteadyGlo, 24 h; inhibition, % at 12.6 µM; hit rate 1.2% among 360,000; AID 652154, 2013;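 active = mean replicate inhibition at least 60% with every replicate also reaching 60%; inconclusive = only one of the two criteria is met; inactive = mean below 60% and not all replicates reaching 60%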;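 also: luciferase light reporting Pax8 driven TPO promoter activity; plate controls were median of neutral control wells for no effect and mitoxantrone controls for full effect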
Peg3 promoter = Peg3 promoter-driven luciferase inhibitors, primary screen, cell-based, HeLa, luciferase luminescence | HeLa PEG-Prom luciferase reporter, overnight | hit rate 1.7% among 360,000 | inhibition, % at 20 µM;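 active = inhibition of at least 50% at 20 µM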
* marks the source's active call; other numbers are inactive results. Rows were chosen to be rich in hits. Some 3% of all compounds tested hit in one or more screens of this group.

For COCCSc1nnc(NC(=O)CS(=O)(=O)c2ccc(C)cc2)s1 the results were Shn3 inh set2 11, EWS-Fli block 8, ABHD5 PLIN5 PPI 2, MITF TRPM1 inh -1, PAX8 inh HTS -2 and Peg3 promoter -3.
COc1ccccc1/C=N/Nc1nncc2ccccc12 was read as Shn3 inh set2 -20, EWS-Fli block -97, ABHD5 PLIN5 PPI 6, MITF TRPM1 inh -63, PAX8 inh HTS -142 and Peg3 promoter -96.
For CN1/C(=C/C(=O)c2nc(S(C)(=O)=O)ncc2Cl)C(C)(C)c2ccccc21 the results were Shn3 inh set2 96*, ABHD5 PLIN5 PPI 69*, MITF TRPM1 inh 106* and Peg3 promoter 111*.
O=C(COc1cccc(NC(=O)c2ccccc2)c1)c1ccc(F)cc1 was read as Shn3 inh set2 -12, EWS-Fli block -10, ABHD5 PLIN5 PPI -3, MITF TRPM1 inh 0, PAX8 inh HTS 69* and Peg3 promoter -9.
`COc1ccc(S(=O)(=O)Nc2ccc3c(c2)C(=O)N([C@@H](C)CO)C[C@@H](C)[C@@H](CN(C)CC2CC2)OCCCC[C@@H](C)O3)cc1` gave EWS-Fli block -2 and PAX8 inh HTS 11.
CC(=O)NCCNC(=O)C1(C)Cc2c(-c3ccc(NC(C)=O)cc3)ccnc2O1 (stereo not drawn) was read as Shn3 inh set2 -7, EWS-Fli block -7, ABHD5 PLIN5 PPI -7, PAX8 inh HTS 3 and Peg3 promoter 2.
C[C@@H]1CCCCO[C@@H](CN(C)C(=O)NC2CCCCC2)[C@H](C)CN([C@@H](C)CO)C(=O)c2cc(NC(=O)Nc3ccc(C(F)(F)F)cc3)ccc2O1 was read as EWS-Fli block 9 and PAX8 inh HTS 76*.
For Cc1ccc2sc(N(CCCN(C)C)C(=O)c3ccc(S(=O)(=O)N4CCOCC4)cc3)nc2c1C the results were Shn3 inh set2 -19, EWS-Fli block -8, ABHD5 PLIN5 PPI 14, MITF TRPM1 inh -7, PAX8 inh HTS -13 and Peg3 promoter -26.
`COc1ccc(S(=O)(=O)N(C)C[C@H]2OCCCC[C@@H](C)Oc3ccc(NS(=O)(=O)c4cn(C)cn4)cc3C(=O)N([C@H](C)CO)C[C@@H]2C)cc1` gave PAX8 inh HTS -21.
`COCC(=O)NC[C@@H]1[C@@H](c2ccc(C3=CCCC3)cc2)[C@@H](CO)N1C(=O)C1CC1` gave EWS-Fli block -13 and PAX8 inh HTS 6.
C[C@@H]1CN([C@@H](C)CO)C(=O)c2cc(NC(=O)CCC(F)(F)F)ccc2O[C@H]1CN(C)S(=O)(=O)c1ccc(F)cc1 was read as EWS-Fli block 2 and PAX8 inh HTS -11.
CCN(CC(=O)Nc1ccccc1C(F)(F)F)C(=O)c1cc(S(=O)(=O)N(C)C)ccc1N1CCCC1 was read as Shn3 inh set2 -10, EWS-Fli block 10, ABHD5 PLIN5 PPI -3, MITF TRPM1 inh -9, PAX8 inh HTS 15 and Peg3 promoter 19.
For C[C@H](CO)N1C[C@H](C)[C@H](CN(C)S(=O)(=O)c2cccs2)OCCCC[C@H](C)Oc2ccc(NC(=O)Nc3ccc(C(F)(F)F)cc3)cc2C1=O the results were EWS-Fli block -6 and PAX8 inh HTS 75*.
For C[C@@H]1CN([C@H](C)CO)C(=O)c2cc(NS(=O)(=O)c3ccccc3)ccc2O[C@@H](C)CCCCO[C@H]1CN(C)Cc1ccc(C(F)(F)F)cc1 the results were EWS-Fli block -7 and PAX8 inh HTS 102*.
`Cc1ccccc1NC(=O)/C=C/c1ccc([N+](=O)[O-])s1` gave Shn3 inh set2 93*, ABHD5 PLIN5 PPI 29*, MITF TRPM1 inh 92* and Peg3 promoter 107*.
`CCOC(=O)c1ccc(NC(=O)Cn2ncc(Cl)c(Cl)c2=O)cc1` gave Shn3 inh set2 98*, EWS-Fli block 37, ABHD5 PLIN5 PPI 18, MITF TRPM1 inh 103*, PAX8 inh HTS 95* and Peg3 promoter 104*.
For COc1cc2c(c(OC)c1OC)-c1ccc(SC)c(=O)cc1C(NC(=O)c1ccccc1)CC2 (stereo not drawn) the results were Shn3 inh set2 7, EWS-Fli block 30, ABHD5 PLIN5 PPI 10, MITF TRPM1 inh 40, PAX8 inh HTS 67* and Peg3 promoter -24.
Screening C[C@@H]1CN([C@H](C)CO)C(=O)c2cc(NC(=O)Nc3ccc(F)cc3)ccc2O[C@@H](C)CCCCO[C@@H]1CN(C)Cc1ccc(C(F)(F)F)cc1 returned EWS-Fli block 7 and PAX8 inh HTS 93*.
